Experimental data: PubChem BioAssay (NCATS)
Results filed as inconclusive are left out. Activity calls are given as the source filed them. Unless noted, calls follow the shape of the dose curve; as a rule, active = well fitted curve in the direction sought with a large enough effect; inconclusive = small, poorly fitted or top-dose-only effect, or another doubt; inactive = no such curve, though single readings can be large; an effect the other way counts as inactive or inconclusive.

What was measured:
[1] = qHTS profiling for inhibitors of Plasmodium falciparum (HB3) proliferation (AID 743324); conditions: Plasmodium falciparum HB3 blood-stage proliferation; at 28.7 µM (top of the series) unless noted;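 also: 100% = DMSO vehicle wells and 0% = artemisinin-treated control wells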
How it was run: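 SYBR Green fluorescence (485 ex/535 em) of lysed cultures, incubated overnight at room temperature in the dark, quantifies parasite DNA. Infected erythrocytes at 0.3% parasitemia and 2.5% hematocrit were exposed 72 h; values normalized to DMSO and 0.29 uM artemisinin controls.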

[2] = qHTS profiling of the MIPE4 collection as inhibitors of Plasmodium falciparum (3D7) proliferation (AID 743344; call rule not given here;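 also: scaled between DMSO vehicle wells and 0.29 µM artemisinin as full inhibition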); conditions: P. falciparum 3D7 in erythrocytes, SYBR Green DNA fluorescence, 72 h; at 28.5 µM (top of the series) unless noted
How it was run: (§1)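 Parasite DNA was quantified by SYBR Green I fluorescence (ex 485, em 535 nm) after overnight lysis in saponin/Triton buffer at room temperature. Cultures at 0.3% parasitemia and 2.5% hematocrit were first exposed to compound for 72 h at 37 C; signals were normalised to artemisinin (0.29 uM) and vehicle wells.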

[3] = qHTS profiling of the MIPE4 collection as inhibitors of Plasmodium falciparum (DD2) proliferation (AID 743345; call rule not given here); conditions: P. falciparum Dd2 in erythrocytes, SYBR Green DNA, 72 h; at 28.5 µM (top of the series) unless noted
How it was run: as §1

[4] = qHTS profiling of the MIPE4 collection as inhibitors of Plasmodium falciparum (HB3) proliferation (AID 743347; call rule not given here;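 also: plate controls were DMSO vehicle wells for no effect and artemisinin wells for full effect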); conditions: P. falciparum HB3 in erythrocytes, SYBR Green DNA, 72 h; at 28.5 µM (top of the series) unless noted
How it was run: as §1

[5] = High-throughput drug toxicity screening in the BPDCN cell line Gen2.2 (AID 1224824; call rule not given here;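 also: cells exposed to compounds for 48 h before reading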); conditions: Gen2.2 BPDCN cells; at 45.8 µM (top of the series) unless noted
How it was run: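 Seed 500 exponentially growing Gen2.2 cells/well; add compounds by pin tool; incubate 48 h, 37 °C, 5% CO2; add CellTiter-Glo, 15 min RT; read luminescence. % activity vs DMSO (100%) and bortezomib (0%).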

[6] = High-throughput drug toxicity screening in the BPDCN cell line Cal-1 (AID 1224825; call rule not given here); conditions: Cal-1 BPDCN cell viability, qHTS; at 45.8 µM (top of the series) unless noted
How it was run: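 CellTiter-Glo luminescence after 48 h compound exposure; percent activity scaled with DMSO as 100% and bortezomib (9.2 uM final) as 0%. Cal-1 cells seeded at 500/well in RPMI, 10% FBS, no phenol red.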

[7] = qHTS assay for measurement of the activity of small molecule inhibitors on Zika virus induced Caspase-3 activity in human iPSC derived neural progenitor cells (hNPCs) (AID 1224857); also: % of control where 0% means no effect; nearly all actives have a fitted effect of over 65% in size
How it was run: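 Zika virus (2 FFU/cell) infection of human iPSC-derived NPCs, 6 h, following 1 h compound preincubation. Read-out: Caspase-Glo 3/7 luminescence.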

[8] = qHTS assay for measurement of the activity of small molecule inhibitors on Zika virus induced Caspase-3 activity in human astrocytoma cells (AID 1224859);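 also: plate controls were ZIKV-infected untreated cells for no effect and uninfected cells for full effect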
How it was run: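 Caspase activation in ZIKV-infected SNB-19 cells (2 FFU/cell, 6 h) measured by Caspase-Glo 3/7 luminescence after 30 min RT; compound pre-incubated 1 h; normalised to uninfected and infected controls.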

[9] = qHTS Screen of the MIPE 4.0 Collection Against Ewings Sarcoma (RDES) (AID 1259252); also: nearly all actives have a fitted effect of over 35% in size; also: potency is read from the fitted curve at half-maximal effect
How it was run: (§2)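 Dose series incubated 48 h with cells in RPMI plus 5% FBS, glutamine and penicillin/streptomycin; cell viability then quantified via CellTiter-Glo.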

[10] = qHTS Screen of the MIPE 4.0 Collection Against Ewings Sarcoma (EW8) (AID 1259255); also: nearly all actives have a fitted effect of over 35% in size; also: potency is read from the fitted curve at half-maximal effect;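 as to viability: 100% = DMSO-treated cells and 0% = medium-only wells without cells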
How it was run: as §2

[11] = qHTS Screen of the MIPE 4.0 Collection Against Ewings Sarcoma (TC32) (AID 1259256); also: nearly all actives have a fitted effect of over 45% in size; also: potency is read from the fitted curve at half-maximal effect
How it was run: as §2

[12] = Identifying Small Molecule Inhibitors of Pancreatic Cancer Stem Cells (SN12C, Adherent) (AID 1259358);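 also: cell survival measured after 48 h of compound exposure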
How it was run: (§3)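 Endpoint: ATP-based luminescence, 48 h drug exposure. Bortezomib at 9.2 uM final as full-kill control; DMSO vehicle as negative control; activity normalized between vehicle and cell-free wells.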

[13] = Identifying Small Molecule Inhibitors of Pancreatic Cancer Stem Cells (SN12C, Spheroid) (AID 1259360); conditions: Potency: SN12C spheroid viability;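 also: 100% = DMSO-treated cells and 0% = wells without cells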
How it was run: as §3

[14] = Identifying Small Molecule Inhibitors of Pancreatic Cancer Stem Cells (A278, Adherent) (AID 1259361);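 also: viability read after 48 h compound exposure; 100% = DMSO-treated cells and 0% = cell-free media-only wells; nearly all actives have a fitted effect of over 35% in size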
How it was run: as §3

[15] = qHTS profiling of the MIPE4 collection as inhibitors of Plasmodium falciparum (DD2) proliferation (Rep 2) (AID 743346; call rule not given here); conditions: P. falciparum Dd2 in erythrocytes, SYBR Green DNA, 72 h; at 28.5 µM (top of the series) unless noted
How it was run: as §1

[16] = qHTS Screen of the MIPE 4.0 Collection Against Ewings Sarcoma (TC71) (AID 1259253); also: potency is read from the fitted curve at half-maximal effect; nearly all actives have a fitted effect of over 40% in size
How it was run: as §2

[17] = P-glycoprotein substrates identified in KB-3-1 adenocarcinoma cell line, qHTS therapeutic library screen (AID 1346986); also: nearly all actives have a fitted effect of over 60% in size;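 also: potency is read from the fitted curve at half-maximal effect; potency is for cytotoxicity meaning loss of cell viability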
How it was run: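 In 1536-well format, 500 cells/well received pinned compound titrations and were incubated 72 h, 5% CO2. Viability was read by CellTiter-Glo; cytotoxic if AC50 < 10 uM and efficacy >50%.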

Structure (SMILES)	remaining proliferation (% of control), lower = more inhibition [1] [%]	parasite growth, % of DMSO control [2] [%]	parasite growth remaining, % of DMSO control (lower = more inhibition) [3] [%]	growth, % of control [4] [%]	cell viability, % of control (lower = more cytotoxic) [5] [%]	viability (% of control) [6] [%]	Potency [7]	Potency [8]	Potency [9]	Potency [10]	Potency [11]	Potency [12]	Potency [13]	IC50 (viability decrease) [14]	parasite growth, % of control (lower = inhibition) [15] [%]	Potency [16]	Potency [17]
Cn1cc(-c2ccc3nnc(Sc4ccc5ncccc5c4)n3n2)cn1	72.7	36.1	86.3	43.3	121	102	inactive	inactive	20.9 µM (active)	inactive	inactive	inactive	inactive	inactive			
CCCCCOC(=O)Nc1nc(=O)n([C@@H]2O[C@H](C)[C@@H](O)C2O)cc1F (some centres not stated)		253	102	171	124	102	inactive	inactive	inactive	inactive	20.9 µM (active)				83.9		
COc1ccc2cc1Oc1ccc(cc1)C[C@H]1c3cc(c(OC)cc3CCN1C)Oc1c(OC)c(OC)cc3c1[C@H](C2)N(C)CC3				13.9	146	94.6	inactive	inactive	20.9 µM (active)							20.9 µM (active)	
C=CC[N+]1([C@H]2C[C@H]3[C@@H]4CC[C@H]5C[C@H](O)[C@@H](N6CCOCC6)C[C@]5(C)[C@@H]4CC[C@]3(C)[C@H]2OC(C)=O)CCCC1		31.1	41	40.8	168	116	inactive	inactive	inactive	inactive	inactive				21.1		
O=C1C(c2c(O)[nH]c3ccccc23)=Nc2ccccc21		90.1	86.5	98.4	52.3	68.6	inactive	inactive	0.469 µM (active)	26.4 µM (active)	29.6 µM (active)				73.7		inactive
COc1ccc2ccc(=O)oc2c1CC=C(C)C		94.2	15.6	80.3	124	97.4	inactive	inactive	23.5 µM (active)	7.43 µM (active)	inactive				73.4		inactive
CN(C)CCCNC(=O)c1ccc(-c2cc(O)c3ncccc3c2)cc1	5.15	25.8	15.1	8.59	48.4	19.6	inactive	inactive	16.6 µM (active)	14.8 µM (active)	14.8 µM (active)	inactive	inactive		23.5		18.4 µM (active)
